# Test results: publication PMC11006913
# Experiments:
# Test in all cases: PBM; 200 nM protein, PBS
# Settings in all cases: dsDNA, one strand shown
# [1] = molecular target: CRX (Homo sapiens, UniProt O43186 26-111)
# [2] = molecular target: CRX (Homo sapiens, UniProt O43186 26-111, E42D)
# [3] = molecular target: ALX3 (Homo sapiens, UniProt O95076 139-225, N203Q)
# [4] = molecular target: ALX3 (Homo sapiens, UniProt O95076 139-225)
# [5] = molecular target: ALX3 (Homo sapiens, UniProt O95076 139-225, L168Q)
# [6] = molecular target: ALX3 (Homo sapiens, UniProt O95076 139-225, L168V)
# [7] = molecular target: CRX (Homo sapiens, UniProt O43186 26-111, R41L)
# [8] = molecular target: ALX3 (Homo sapiens, UniProt O95076 139-225, N203S)
# [9] = molecular target: PITX2 (Homo sapiens, UniProt Q99697 72-157)
# [10] = molecular target: MSX2 (Homo sapiens, UniProt P35548 130-214, R199I)
# [11] = molecular target: MSX2 (Homo sapiens, UniProt P35548 130-214)
# [12] = molecular target: MSX2 (Homo sapiens, UniProt P35548 130-214, F161Y)
# Chain of MSX2 (Homo sapiens, UniProt P35548 130-214, F161Y) (P35548 130-214 F161Y): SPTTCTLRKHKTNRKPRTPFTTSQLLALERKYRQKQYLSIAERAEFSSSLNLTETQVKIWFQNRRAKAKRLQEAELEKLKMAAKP
# Chain of ALX3 (Homo sapiens, UniProt O95076 139-225, L168V) (O95076 139-225 L168V): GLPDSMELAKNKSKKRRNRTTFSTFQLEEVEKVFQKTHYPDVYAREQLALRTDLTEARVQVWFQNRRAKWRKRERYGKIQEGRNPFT
# Chain of ALX3 (Homo sapiens, UniProt O95076 139-225, L168Q) (O95076 139-225 L168Q): as the sequence (O95076 139-225 L168V) above, with V30Q counted along it
# Chain of CRX (Homo sapiens, UniProt O43186 26-111) (O43186 26-111): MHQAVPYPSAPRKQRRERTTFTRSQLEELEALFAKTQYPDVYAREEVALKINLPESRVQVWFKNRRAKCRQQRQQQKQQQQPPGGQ
# Chain of ALX3 (Homo sapiens, UniProt O95076 139-225, N203S) (O95076 139-225 N203S): as the sequence (O95076 139-225 L168V) above, with V30L, N65S counted along it
# Chain of ALX3 (Homo sapiens, UniProt O95076 139-225, N203Q) (O95076 139-225 N203Q): as the sequence (O95076 139-225 L168V) above, with V30L, N65Q counted along it
# Chain of CRX (Homo sapiens, UniProt O43186 26-111, R41L) (O43186 26-111 R41L): as the sequence (O43186 26-111) above, with R16L counted along it
# Chain of ALX3 (Homo sapiens, UniProt O95076 139-225) (O95076 139-225): as the sequence (O95076 139-225 L168V) above, with V30L counted along it
# Chain of CRX (Homo sapiens, UniProt O43186 26-111, E42D) (O43186 26-111 E42D): as the sequence (O43186 26-111) above, with E17D counted along it
# Chain of MSX2 (Homo sapiens, UniProt P35548 130-214, R199I) (P35548 130-214 R199I): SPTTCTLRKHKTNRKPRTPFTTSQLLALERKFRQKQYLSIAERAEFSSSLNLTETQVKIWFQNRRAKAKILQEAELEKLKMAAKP
# Chain of MSX2 (Homo sapiens, UniProt P35548 130-214) (P35548 130-214): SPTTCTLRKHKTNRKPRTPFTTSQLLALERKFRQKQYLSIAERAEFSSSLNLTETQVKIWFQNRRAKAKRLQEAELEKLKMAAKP
Sequence,binding signal [1],binding signal [2],binding signal [3],binding signal [4],binding signal [5],binding signal [6],binding signal [7],binding signal [8],binding signal [9],binding signal [10],binding signal [11],binding signal [12]
CTCCGCGC,"8.47 upbm affinity estimate (log intensity, higher = more binding, comparable within an allelic series)","8.47 upbm affinity estimate (log intensity, higher = more binding, comparable within an allelic series)","7.75 upbm affinity estimate (log intensity, higher = more binding, comparable within an allelic series)","7.82 upbm affinity estimate (log intensity, higher = more binding, comparable within an allelic series)","7.71 upbm affinity estimate (log intensity, higher = more binding, comparable within an allelic series)","7.69 upbm affinity estimate (log intensity, higher = more binding, comparable within an allelic series)","8.43 upbm affinity estimate (log intensity, higher = more binding, comparable within an allelic series)","7.76 upbm affinity estimate (log intensity, higher = more binding, comparable within an allelic series)",,,,
GGATTATA,"13.5 upbm affinity estimate (log intensity, higher = more binding, comparable within an allelic series)","13.6 upbm affinity estimate (log intensity, higher = more binding, comparable within an allelic series)",,,,,"13.7 upbm affinity estimate (log intensity, higher = more binding, comparable within an allelic series)",,"13.2 upbm affinity estimate (log intensity, higher = more binding, comparable within an allelic series)",,,
TAATCCGA,"13.6 upbm affinity estimate (log intensity, higher = more binding, comparable within an allelic series)","13.6 upbm affinity estimate (log intensity, higher = more binding, comparable within an allelic series)",,,,,"13.5 upbm affinity estimate (log intensity, higher = more binding, comparable within an allelic series)",,"13.1 upbm affinity estimate (log intensity, higher = more binding, comparable within an allelic series)",,,
AGTAATCC,"13.2 upbm affinity estimate (log intensity, higher = more binding, comparable within an allelic series)","13.1 upbm affinity estimate (log intensity, higher = more binding, comparable within an allelic series)",,,,,"13 upbm affinity estimate (log intensity, higher = more binding, comparable within an allelic series)",,"13.1 upbm affinity estimate (log intensity, higher = more binding, comparable within an allelic series)",,,
CTAATCCA,"13.3 upbm affinity estimate (log intensity, higher = more binding, comparable within an allelic series)","13.3 upbm affinity estimate (log intensity, higher = more binding, comparable within an allelic series)",,,,,"13 upbm affinity estimate (log intensity, higher = more binding, comparable within an allelic series)",,"13.2 upbm affinity estimate (log intensity, higher = more binding, comparable within an allelic series)",,,
CGCGCCAG,"8.61 upbm affinity estimate (log intensity, higher = more binding, comparable within an allelic series)","8.52 upbm affinity estimate (log intensity, higher = more binding, comparable within an allelic series)",,,,,"8.44 upbm affinity estimate (log intensity, higher = more binding, comparable within an allelic series)",,,"9.5 upbm affinity estimate (log intensity, higher = more binding, comparable within an allelic series)","9.73 upbm affinity estimate (log intensity, higher = more binding, comparable within an allelic series)","9.71 upbm affinity estimate (log intensity, higher = more binding, comparable within an allelic series)"
GAGACTGC,"8.28 upbm affinity estimate (log intensity, higher = more binding, comparable within an allelic series)","8.22 upbm affinity estimate (log intensity, higher = more binding, comparable within an allelic series)","7.74 upbm affinity estimate (log intensity, higher = more binding, comparable within an allelic series)","7.6 upbm affinity estimate (log intensity, higher = more binding, comparable within an allelic series)","7.71 upbm affinity estimate (log intensity, higher = more binding, comparable within an allelic series)","7.72 upbm affinity estimate (log intensity, higher = more binding, comparable within an allelic series)","8.35 upbm affinity estimate (log intensity, higher = more binding, comparable within an allelic series)","7.73 upbm affinity estimate (log intensity, higher = more binding, comparable within an allelic series)",,,,
AGGTGCGG,"8.42 upbm affinity estimate (log intensity, higher = more binding, comparable within an allelic series)","8.46 upbm affinity estimate (log intensity, higher = more binding, comparable within an allelic series)","7.78 upbm affinity estimate (log intensity, higher = more binding, comparable within an allelic series)","7.66 upbm affinity estimate (log intensity, higher = more binding, comparable within an allelic series)","7.81 upbm affinity estimate (log intensity, higher = more binding, comparable within an allelic series)","7.75 upbm affinity estimate (log intensity, higher = more binding, comparable within an allelic series)","8.35 upbm affinity estimate (log intensity, higher = more binding, comparable within an allelic series)","7.79 upbm affinity estimate (log intensity, higher = more binding, comparable within an allelic series)",,,,
CGACTCGC,"8.13 upbm affinity estimate (log intensity, higher = more binding, comparable within an allelic series)","8.24 upbm affinity estimate (log intensity, higher = more binding, comparable within an allelic series)","7.77 upbm affinity estimate (log intensity, higher = more binding, comparable within an allelic series)","7.61 upbm affinity estimate (log intensity, higher = more binding, comparable within an allelic series)","7.85 upbm affinity estimate (log intensity, higher = more binding, comparable within an allelic series)","7.71 upbm affinity estimate (log intensity, higher = more binding, comparable within an allelic series)","8.21 upbm affinity estimate (log intensity, higher = more binding, comparable within an allelic series)","7.81 upbm affinity estimate (log intensity, higher = more binding, comparable within an allelic series)",,,,
